Screening data deposited in PubChem BioAssay by Broad Institute.
aSyn UTR act – Activators via SNCA 5'UTR binding, MLPCN; activity score, % (tested at 7.5 µM), hits read low; 300,000 tested, 7.1% active; alpha-synuclein 5'UTR reporter, activators screen; AID 1814, 2009; in the data active = activity score below about -60%
Numbers without * were called inactive. A selection follows.

CC(C)c1ccc(Nc2nc(CC(=O)O)cs2)cc1 was read as aSyn UTR act -77.0*.
COc1ccc2cc(CN(CC3CCCO3)S(=O)(=O)c3ccc(C(C)=O)cc3)c(=O)[nH]c2c1 (centres undefined) was read as aSyn UTR act -77.9*.
COc1cc2cc3c(N)c(C(=O)NCc4ccco4)sc3nc2cc1OC was read as aSyn UTR act -284.2*.
`O=C(O)CC/C(=N/NC(=O)c1cccs1)c1ccccc1` gave aSyn UTR act -167.2*.
`O/N=C/c1cc(Br)ccc1OCc1ccc(F)cc1` gave aSyn UTR act -78.6*.
Screening CC(C)Oc1ccc(C(=O)NCc2cccs2)cc1 returned aSyn UTR act -84.7*.
For O=C(NNC1=NCCCCC1)Nc1cccc(Cl)c1 the results were aSyn UTR act -135.9*.
CCCCC(=O)N1CCN(c2nc3ccc(Br)cc3s2)CC1 was read as aSyn UTR act -102.4*.
For COc1ccc(CC(=O)NCc2ccc(-n3cccc3)cc2)cc1OC the results were aSyn UTR act 63.9.
`CCOc1ccc(/C=C(/NC(=O)c2ccc(Cl)cc2)C(=O)O)cc1OCC` gave aSyn UTR act -86.2*.
Screening CN(C)S(=O)(=O)Oc1ccc(C(=O)Nc2cccc(Cl)c2)cc1 returned aSyn UTR act -243.6*.
COc1ccccc1C(=O)Nc1nnc(-c2ccc(F)cc2)s1 was read as aSyn UTR act -131.6*.
`O=C(OCC(=O)c1c[nH]c2ccccc12)c1ccc(Br)o1` gave aSyn UTR act -129.7*.
For Cc1ccc(C)c(NC(=O)N2CCc3ccccc3C2)c1 the results were aSyn UTR act -66.9*.
O=C(NCCCN1CCOCC1)c1cc(-c2cccs2)on1 was read as aSyn UTR act -152.0*.
Cc1cc(C)n(CCC(=O)N/N=C/c2c(O)ccc3ccccc23)n1 was read as aSyn UTR act 73.3.
`COc1ccc(-n2nc([N+](=O)[O-])c(=NCc3ccc4c(c3)OCO4)n2O)cc1` gave aSyn UTR act -108.6*.
CC(=O)Nc1ccc(-c2csc(NCc3ccccc3)n2)cc1 was read as aSyn UTR act -75.3*.
O=C1c2sc3nc4ccccc4n3c2C(=O)N1c1ccccc1Cl was read as aSyn UTR act -72.1*.
For O=C(CCN1C(=O)/C(=C\c2ccccc2F)SC1=S)N1CCCCC1 the results were aSyn UTR act -116.7*.
For Oc1ccc(C=Nc2ccccc2-c2nc3ccccc3[nH]2)c(O)c1 the results were aSyn UTR act -124.7*.
COc1ccccc1CNC(=O)CN1C(=O)c2cccc(N)c2C1=O was read as aSyn UTR act -64.6*.
Screening C/C(=N\Nc1ccc([N+](=O)[O-])cc1)c1ccc(N)cc1 returned aSyn UTR act -101.1*.
`O=C(Nc1c(C(=O)Nc2ccc3c(c2)OCCO3)cnn1-c1ccccc1Cl)c1ccco1` gave aSyn UTR act -102.1*.
Screening CC(C)(C)n1cnc2cc(NC(=O)c3ccco3)ccc21 returned aSyn UTR act -88.4*.
O=C(Nc1ncc(Cc2cccc(Cl)c2Cl)s1)C1CCCO1 (centres undefined) was read as aSyn UTR act -128.3*.
Screening O=C(c1cc(-c2ccccc2O)on1)N1CCOCC1 returned aSyn UTR act -115.4*.
O=C(Nc1ccc2c(c1)OCO2)c1ccccc1 was read as aSyn UTR act -119.8*.
For COCCN(Cc1ccccc1)C(=S)Nc1ccc(Cl)cc1 the results were aSyn UTR act 59.3.
For CCOc1ccc(-n2nc3ccc(NC(=O)CC)cc3n2)cc1 the results were aSyn UTR act -119.9*.
`CCOc1ccc(NC(=O)c2ccc(CC)s2)c([N+](=O)[O-])c1` gave aSyn UTR act -168.2*.
Screening CCc1ccc(CNc2ccc3c(c2)ncn3C)cc1 returned aSyn UTR act -156.1*.
Screening CCOc1ccc(CN(C(=O)c2cc3ccccc3oc2=O)C2CCS(=O)(=O)C2)cc1 (centres undefined) returned aSyn UTR act -78.0*.
`CCC1(c2ccc(Cl)cc2)NC(=S)N(c2ccc(C)c(C)c2)N1` (centres undefined) gave aSyn UTR act -66.9*.
Screening O=C(N/N=C/c1cc([N+](=O)[O-])ccc1O)c1cccc(NC(=O)c2cccc(Cl)c2)c1 returned aSyn UTR act 60.4.
For O=c1c2c(nc3cc(-c4ccc(F)cc4)[nH]n13)CCC2 the results were aSyn UTR act -87.4*.
For CC1CCN(c2c(NCc3ccc(C(=O)N4CCc5ccccc54)cc3)c(=O)c2=O)CC1 the results were aSyn UTR act 88.0.
`O=C(Nc1ccccc1F)NC1CCCCCCC1` gave aSyn UTR act -114.7*.
`CCc1ccc2oc(C(=O)Nc3cccnc3)c(C)c2c1` gave aSyn UTR act -220.4*.
For Cn1c(SCc2ccc(F)cc2)nnc1-c1cccs1 the results were aSyn UTR act -107.7*.
`O=C(Nc1cccc(Cl)c1)Nc1nccs1` gave aSyn UTR act -158.9*.
For Cc1ccn2c(C(=O)c3ccc(Cl)cc3)cnc2c1 the results were aSyn UTR act -81.5*.
COC(=O)c1sc(NC(=O)c2cc3c(s2)CCCC3)nc1C was read as aSyn UTR act -204.4*.
Screening CC(C)Cc1cc(-c2ccco2)c(C#N)c(N)n1 returned aSyn UTR act 69.8.
O=C(Nc1ccc2c(c1)CCC2)c1cc2ccccc2o1 was read as aSyn UTR act -188.1*.
`CC(=O)c1ccc(Nc2ccc(-c3ccccc3F)nn2)cc1` gave aSyn UTR act -171.8*.
`Cc1cc(NC(=S)NC(=O)C2CC2)ccc1Br` gave aSyn UTR act -114.0*.
`COC(=O)c1oc2ccc(OC)cc2c1N` gave aSyn UTR act -76.1*.
`COc1cc(NC(=O)c2ccc(Cl)cc2)c(OC)cc1NC(=O)CN1CCCCC1` gave aSyn UTR act -67.9*.
Screening CC1CCN(C(=O)Cn2nnc(-c3cccs3)n2)CC1 returned aSyn UTR act -131.4*.
For Nc1c(C(=O)Nc2cccc(Cl)c2Cl)sc2nc(-c3cccnc3)ccc12 the results were aSyn UTR act -61.9*.
`O=C(CN1CCCC1)Nc1ccc(NC(=O)Nc2ccccc2Cl)cc1` gave aSyn UTR act -126.4*.
`COc1ccc(-c2nnn(Cc3ccccc3F)n2)cc1` gave aSyn UTR act -206.7*.
`O=C(CCS(=O)(=O)c1ccccc1)N1CCN(c2ccccc2)CC1` gave aSyn UTR act -77.7*.
`O=C(O)c1ccc(NC(=S)NC2CCCCC2)cc1` gave aSyn UTR act -65.4*.
For N/C(=N\N=C\c1cccc(O)c1)c1nonc1N the results were aSyn UTR act -105.6*.
C=CCNC(=O)Cn1nnc(-c2ccc(-c3ccc(OC)cc3)cc2)n1 was read as aSyn UTR act -128.7*.
O=S(=O)(c1ccc(-c2nc3ccccc3s2)cc1)N1CCCC1 was read as aSyn UTR act -117.9*.
`O=C(Nc1ccc(Cl)cc1)Nc1ccccn1` gave aSyn UTR act -167.5*.
O=C(COc1ccccc1Cl)NCc1ccccc1 was read as aSyn UTR act -72.3*.
Screening COCCN(CCOC)c1ncnc2c1cnn2-c1ccc(Cl)cc1 returned aSyn UTR act -138.8*.
